Experimental data taken from the supplement of paper PMC6555819.

What was measured:
Assay in all cases: PBM binding z-score (relative to random genomic background probes); higher = stronger binding; sequences stand for … in GC…GCGATTGACAGCGTAGAATGAAGG
[1] = test system: FXR:RXRa (NR concentration 270 nM, RXRa partner concentration 90 nM)
Summary of the method: (§1)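 Binding buffer was PBS pH 7.4 with 2% milk, 0.02% Triton X-100, 1 mM DTT, 0.2 mg/mL BSA and 0.4 mg/ml salmon testes DNA. In it, ligand-free nuclear receptor dimers were incubated 1 h on custom Agilent 4×180K protein-binding microarrays carrying double-stranded probes. Antibodies against each partner (one per run) detected binding, and z-scores were calculated against random background probes after regression normalization of scanned fluorescence.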

[2] = test system: LXRa:RXRa (NR concentration 270 nM, RXRa partner concentration 90 nM)
Summary of the method: as §1

[3] = test system: LXRa homodimer (NR concentration 270 nM)
Summary of the method: as §1

[4] = test system: LXRb:RXRa (NR concentration 270 nM, RXRa partner concentration 90 nM)
Summary of the method: as §1

[5] = test system: LXRb homodimer (NR concentration 270 nM)
Summary of the method: as §1

[6] = test system: PPARa:RXRa (NR concentration 270 nM, RXRa partner concentration 90 nM)
Summary of the method: as §1

[7] = test system: PPARg:RXRa (NR concentration 180 nM, RXRa partner concentration 90 nM)
Summary of the method: as §1

[8] = test system: PPARg:RXRa 270nM:90nM, anti-RXR (NR concentration 270 nM, RXRa partner concentration 90 nM)
Summary of the method: as §1

[9] = test system: PPARg:RXRa 30nM:10nM, anti-RXR (NR concentration 30 nM, RXRa partner concentration 10 nM)
Summary of the method: as §1

[10] = test system: PPARg:RXRa 90nM:30nM, anti-RXR (NR concentration 90 nM, RXRa partner concentration 30 nM)
Summary of the method: as §1

Sequence	PBM binding z-score [1]	PBM binding z-score [2]	PBM binding z-score [3]	PBM binding z-score [4]	PBM binding z-score [5]	PBM binding z-score [6]	PBM binding z-score [7]	PBM binding z-score [8]	PBM binding z-score [9]	PBM binding z-score [10]
ACTCAAAGTTCAGGACGAGGTAACGTAAAGCACG	4.15	4.07	1.77	2.18	0.639	3.27	1.61	1.86	0.747	1.23
CATACTAGGTCAAGGTCAAAGTCGGTTTGTGCCA	6.62	5.81	5.27	4.77	1.99	5.6	8.52	7.01	5.63	6.93
GCATATAGGTAATACAAGGTGAGAGTCCGATTGT	0.288	0.937	-0.139	0.0719	-0.459	0.92	1.14	1.19	0.605	0.684
CGTCCAAGGTCAAAGGTCAGAGAAGAGATGACGG	8.35	7.24	3.55	6.68	1.89	7.26	10.7	9.26	8.39	9.75
CCTCGGAGGACGACAGGAGGTCAGAGCTGCCAGA	0.759	1.38	0.305	1.13	-0.711	1.8	0.288	0.213	-0.596	-0.215
TCTCGGAGGACACGGAAGGTCAGAGCTCGACATC	2.08	1.8	1.19	1.33	-0.694	2.04	0.365	1.4	2.23	1.53
CAAATTAGGTCAAGGTCAAAGTCGGTTTGTGCCA	6.89	5.96	4.73	4.86	2.29	6.17	9.22	8.16	6.73	8.31
CCTACTGGGCCAAAGGTCATTGGTTCCAATGCTC	5.06	5.15	4.28	4.94	0.631	6.49	11.6	9.63	10.5	10.3
CCTACTAGGCCATCAGGTCATTGATATCAACGTT	2.15	1.63	1.62	2.16	0.844	3.19	3.75	4	2.04	3.5
TCATATAGGTAAATGCTAGGTAAAAGTCCGATCT	1.25	1.02	0.456	0.888	0.06	1.36	0.914	2.29	3.89	2.93
GCTGCTAGGTCTGGTTGGTCAGCTAACGGGTACG	-0.623	-0.65	-0.365	-0.912	-0.475	-0.774	-0.79	-0.447	-1.15	-0.815
GCGACTGGGGCAAAGCAGGTTATCATAAGGTTGG	0.502	0.29	-0.027	0.318	-0.831	1.41	1.29	1.17	-0.476	0.229
